Growth data for 14 compounds are collected here from PubChem BioAssay (NCI).

Each structure is given as a SMILES string. The panel holds about 83,000 compounds, 20% with a hit somewhere; the sample as a whole holds those more often.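 For each line, cells grew in 96-well plates with the test compound present at a single concentration for 48 hours.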 A number with no mark means an inactive call. Active and inactive are the calls of the source. How the source made its calls: active means growth percent below 10; inactive means the rest.

The subject of the assay is HCC-2998 colon. The assay can be described thus: NCI-60 one-dose screen, 48 h (100 = growth as untreated, 0 = no growth, -100 = all killed). The settings on record: 10 µM unless noted.
Turning to `CCOC(=O)c1sc(/N=C2\NC(=O)/C(=C/c3ccc(N4CCN(C)CC4)cc3)S2)nc1C`, the growth is 94.7%.

Turning to `COc1cc(C2=NN(c3ccccc3)C(c3cccc(Nc4ccnc5cc(C(F)(F)F)ccc45)c3)C2)cc(OC)c1OC` (centres undefined), the growth is 90%.

On to `COc1ccc(-c2cc(-c3nnc(SCC(=O)Nc4ccc(/C(C)=N\O)cc4)n3-c3ccccc3)c3cc(OC)ccc3n2)cc1`, for which the growth was 100%.

For `COc1ccc(OCC(=O)OC(C)C)cc1`, the growth was 103%.

With `CC1=C(CCCOC(=O)NCCCl)C2=C(C)C3(CC3)[C@@](C)(O)C(=O)C2=C1`, the growth was 28.8%. For `Nc1ccccc1NS(=O)(=O)c1ccc(Cl)cc1`, the growth is 84.4%. The result for `N#Cc1ccc(C2C3=C(CCCC3=O)OC3=C2C(=O)c2ccccc2C3=O)cc1` (centres undefined) reads 104%. The figure for `C=CCn1c(SCC(=O)Nc2ccc(C(=O)/C=C/c3cc(OC)c(OC)c(OC)c3)cc2)nnc1-c1ccccc1` is 108%; for `NS(=O)(=O)c1ccc(C2C3=C(CCCC3=O)OC3=C2C(=O)c2ccccc2C3=O)cc1` (centres undefined) it is -61.4% (active).

Regarding `COc1ccc2nc3nc4ccc[nH]c4cc3c2c1`, the growth was 101%.

For `COc1ccc(Nc2nc(SCC(C)C)nc(-c3ccc(F)cc3)c2C#N)cc1`, the growth is 92.8%. The figure for `NC(=O)CN1C(=O)c2ccccc2C1=O` is 103%; for `COc1cccc(C(=O)OCCn2nc3c4c(cccc42)C(=O)c2ccccc2-3)c1O` it is 80.3%. The result for `c1ccc(-c2n(Cc3ccc4ccccc4n3)cc[n+]2Cc2ccc3ccccc3c2)cc1` reads -13.2% (active).
